Assay results reported in PubChem BioAssay AID1159580 (chemical genetic matrix, 2015).
Out of some 5,500 compounds screened, about 2,000 (36%) were called active. Roughly 18% stayed inconclusive and do not appear here. Cut-off read from the data, not from the text of the source: active = normalized growth mostly below about 0.91 (no sharp cut-off); inconclusive = no clear call, values can overlap the other calls; inactive = mostly above about 0.92. The list shows a part of the results.

Assay: chemical genetic growth profiling, strain panel (AID 1159580);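 note: tested at 20 µM; growth read once vehicle control cultures reached saturation at 30 °C; 1 = growth at the plate median or of vehicle wells; lower values mean less growth of the strain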
Conditions: growth OD

Measured: normalized growth

Nc1ccn(C2O[C@H](CO)[C@@H](O)[C@H]2O)c(=O)n1 (some centres undefined)
inactive: S. cerevisiae deletion strains, locus YJR075W, strain HOC1, active compounds read low 1.02 | S. cerevisiae deletion strains, locus YKL009W, strain mrt4, active compounds read low 1.04 | S. cerevisiae deletion strains, locus YKL068W, active compounds read low 1 | S. cerevisiae deletion strains, locus YKL085W, strain MDH1 (second series), active compounds read low 1 | S. cerevisiae deletion strains, locus YKL085W, strain MDH1, active compounds read low 1 | S. cerevisiae deletion strains, locus YKL160W, strain elf1, active compounds read low 0.994 | S. cerevisiae deletion strains, locus YKL190W, strain CNB1, active compounds read low 0.989 | S. cerevisiae deletion strains, locus YKR001C, strain vps1, active compounds read low 1.03 | S. cerevisiae deletion strains, locus YKR026C, strain gcn3, active compounds read low 1 | S. cerevisiae deletion strains, locus YKR091W, strain srl3, active compounds read low 0.986 | S. cerevisiae deletion strains, locus YLL001W, strain dnm1, active compounds read low 0.989 | S. cerevisiae deletion strains, locus YLL026W, active compounds read low 0.994 | S. cerevisiae deletion strains, locus YLL041C, strain sdh2, active compounds read low 0.987 | S. cerevisiae deletion strains, locus YLR027C, strain aat2, active compounds read low 0.984 | S. cerevisiae deletion strains, locus YLR039C, strain RIC1, active compounds read low 1.01 | S. cerevisiae deletion strains, locus YLR058C, strain SHM2, active compounds read low 0.998 | S. cerevisiae deletion strains, locus YLR102C, strain apc9, active compounds read low 1.01 | S. cerevisiae deletion strains, locus YLR113W, strain HOG1, active compounds read low 1.01 | S. cerevisiae deletion strains, locus YLR221C, strain rsa3, active compounds read low 1 | S. cerevisiae deletion strains, locus YLR258W, strain gsy2, active compounds read low 1 | S. cerevisiae deletion strains, locus YLR262C, strain YPT6 (second series), active compounds read low 0.992 | S. cerevisiae deletion strains, locus YLR262C, strain YPT6, active compounds read low 1.05 | S. cerevisiae deletion strains, locus YLR268W, strain sec22, active compounds read low 1.05 | S. cerevisiae deletion strains, locus YLR320W, strain mms22, active compounds read low 0.995 | S. cerevisiae deletion strains, locus YLR330W, strain CHS5, active compounds read low 0.986 | S. cerevisiae deletion strains, locus YLR342W, strain FKS1 (second series), active compounds read low 1.02 | S. cerevisiae deletion strains, locus YLR342W, strain FKS1, active compounds read low 0.995 | S. cerevisiae deletion strains, locus YLR357W, strain rsc2, active compounds read low 0.964 | S. cerevisiae deletion strains, locus YLR370C, strain arc18, active compounds read low 0.998 | S. cerevisiae deletion strains, locus YLR371W, strain rom2, active compounds read low 1.01 | S. cerevisiae deletion strains, locus YLR384C, strain iki3, active compounds read low 1 | S. cerevisiae deletion strains, locus YLR418C, strain cdc73, active compounds read low 1.01 | S. cerevisiae deletion strains, locus YML016C, strain PPZ1, active compounds read low 1 | S. cerevisiae deletion strains, locus YML032C, strain rad52, active compounds read low 0.993 | S. cerevisiae deletion strains, locus YML120C, strain ndi1, active compounds read low 0.979 | S. cerevisiae deletion strains, locus YML124C, strain tub3, active compounds read low 1.01 | S. cerevisiae deletion strains, locus YMR058W, strain fet3, active compounds read low 0.983 | S. cerevisiae deletion strains, locus YMR078C, strain ctf18, active compounds read low 1.02 | S. cerevisiae deletion strains, locus YMR125W, strain sto1, active compounds read low 0.973 | S. cerevisiae deletion strains, locus YMR129W, active compounds read low 0.991 | S. cerevisiae deletion strains, locus YMR205C, strain PFK2, active compounds read low 0.998 | S. cerevisiae deletion strains, locus YMR223W, strain ubp8, active compounds read low 1.02 | S. cerevisiae deletion strains, locus YMR231W, strain pep5, active compounds read low 0.979 | S. cerevisiae deletion strains, locus YMR307W, strain GAS1, active compounds read low 1.05 | S. cerevisiae deletion strains, locus YNL067W, strain RPL9B, active compounds read low 1.03 | S. cerevisiae deletion strains, locus YNL071W, strain lat1, active compounds read low 0.983 | S. cerevisiae deletion strains, locus YNL128W, strain TEP1, active compounds read low 1.01 | S. cerevisiae deletion strains, locus YNL153C, strain GIM3, active compounds read low 1.03 | S. cerevisiae deletion strains, locus YNL183C, strain NPR1, active compounds read low 0.933 | S. cerevisiae deletion strains, locus YNL209W, strain ssb2, active compounds read low 0.992 | S. cerevisiae deletion strains, locus YNL233W, strain BNI4, active compounds read low 1.05 | S. cerevisiae deletion strains, locus YNL248C, strain rpa49, active compounds read low 0.984 | S. cerevisiae deletion strains, locus YNL250W, strain rad50, active compounds read low 1 | S. cerevisiae deletion strains, locus YNL271C, strain bni1, active compounds read low 1.01 | S. cerevisiae deletion strains, locus YNL298W, strain CLA4, active compounds read low 1 | S. cerevisiae deletion strains, locus YNL307C, strain MCK1, active compounds read low 1.02 | S. cerevisiae deletion strains, locus YNL322C, strain KRE1 (second series), active compounds read low 1.01 | S. cerevisiae deletion strains, locus YNR049C, strain mso1, active compounds read low 0.985 | S. cerevisiae deletion strains, locus YNR052C, strain pop2, active compounds read low 1.01 | S. cerevisiae deletion strains, locus YOL006C, strain TOP1, active compounds read low 1.09 | S. cerevisiae deletion strains, locus YOL012C, strain htz1 0.74 | S. cerevisiae deletion strains, locus YOL147C, strain pex11, active compounds read low 1 | S. cerevisiae deletion strains, locus YOR001W, strain rrp6, active compounds read low 0.98 | S. cerevisiae deletion strains, locus YOR061W, strain CKA2, active compounds read low 1.01 | S. cerevisiae deletion strains, locus YOR069W, strain VPS5, active compounds read low 1.01 | S. cerevisiae deletion strains, locus YOR070C, strain gyp1, active compounds read low 1 | S. cerevisiae deletion strains, locus YOR080W, strain dia2, active compounds read low 1 | S. cerevisiae deletion strains, locus YOR083W, strain WHI5, active compounds read low 0.992 | S. cerevisiae deletion strains, locus YOR106W, strain vam3, active compounds read low 1.02 | S. cerevisiae deletion strains, locus YOR136W, strain idh2, active compounds read low 1.01 | S. cerevisiae deletion strains, locus YOR144C, strain elg1, active compounds read low 1.01 | S. cerevisiae deletion strains, locus YOR184W, strain ser1, active compounds read low 1.02 | S. cerevisiae deletion strains, locus YOR231W, strain MKK1, active compounds read low 0.997 | S. cerevisiae deletion strains, locus YOR265W, strain rbl2, active compounds read low 0.988 | S. cerevisiae deletion strains, locus YOR270C, strain vph1, active compounds read low 0.956 | S. cerevisiae deletion strains, locus YOR290C, strain snf2, active compounds read low 0.989 | S. cerevisiae deletion strains, locus YOR316C, strain cot1, active compounds read low 1.01 | S. cerevisiae deletion strains, locus YPL051W, strain arl3, active compounds read low 1 | S. cerevisiae deletion strains, locus YPL055C, strain LGE1, active compounds read low 1.01 | S. cerevisiae deletion strains, locus YPL078C, strain atp4, active compounds read low 0.993 | S. cerevisiae deletion strains, locus YPL106C, strain sse1, active compounds read low 0.992 | S. cerevisiae deletion strains, locus YPL240C, strain hsp82, active compounds read low 1 | S. cerevisiae deletion strains, locus YPL256C, strain CLN2, active compounds read low 1 | S. cerevisiae deletion strains, locus YPR119W, strain clb2, active compounds read low 0.996 | S. cerevisiae deletion strains, locus YPR141C, strain kar3, active compounds read low 1.01 | S. cerevisiae deletion strains, locus YPR163C, strain tif3, active compounds read low 1.01 | S. cerevisiae deletion strains, locus YPR167C, strain met16, active compounds read low 1.01 | S. cerevisiae deletion strains, strain wtn01, active compounds read low 1.05 | S. cerevisiae strains, strain wild type, active compounds read low 0.98
